Most compounds without a hit are left out; they make up all but 4.6% or so of the library.
D1 antag: antagonists of human D1 dopamine receptor | P21728 | HEK293 TREx D1 cells, calcium flux, dopamine EC80; hits give low values | activity change, negative = inhibition, % at 10 µM | actives 3.2% (n = 360,000); in the data active = activity change below about -30%
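Using tetracycline-induced force-coupled D1 Hek293 cells and a calcium dye, signals were followed for 180 s after compound, then for 180 s after EC80 dopamine, to detect inhibitors.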
TRHR enhancer: TRH receptor (human) allosteric enhancement; P34981; TRHR cells, fluo-8 calcium fluorescence, EC20 TRH enhancement; enhancement, % at 2 µM; actives 0.66% (n = 360,000); in the data active = enhancement above about 30%
Target sequence (P34981 whole entry, looked up): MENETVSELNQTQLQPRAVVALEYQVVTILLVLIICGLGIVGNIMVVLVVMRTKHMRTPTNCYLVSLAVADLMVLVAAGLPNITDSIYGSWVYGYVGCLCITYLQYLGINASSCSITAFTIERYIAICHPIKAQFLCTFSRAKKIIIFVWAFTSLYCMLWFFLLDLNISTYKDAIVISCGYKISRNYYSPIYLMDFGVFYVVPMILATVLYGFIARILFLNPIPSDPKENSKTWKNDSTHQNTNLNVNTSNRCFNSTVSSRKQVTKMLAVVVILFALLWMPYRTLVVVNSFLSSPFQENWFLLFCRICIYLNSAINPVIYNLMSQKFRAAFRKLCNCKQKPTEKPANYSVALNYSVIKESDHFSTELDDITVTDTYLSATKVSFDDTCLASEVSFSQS
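Enhancer read-out: after compound pinning and an initial kinetic agonist-mode read, an EC20 of TRH (10 nM final) was injected and fluo-8 calcium signal (Ex 480/Em 530) followed at 1 s/cycle for 100 cycles in TRHR-expressing cells.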
D1 PAM: human D1 dopamine receptor positive modulation; P21728; HEK293 TREx D1 cells, calcium flux, dopamine EC20 potentiation; potentiation, % at 10 µM; actives 0.036% (n = 360,000); AID 504651; in the data active = potentiation above about 30%
TRHR ag: TRH receptor (human) agonism; P34981; TRHR cells, calcium flux fluo-8, FDSS agonist mode; activation, % at 2 µM; actives 0.18% (n = 360,000); AID 493084
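TRHR-expressing cells loaded with fluo-8 calcium dye; 23 nL library compound pin-transferred, kinetic FDSS fluorescence (Ex 480/Em 530) recorded about 180 s for agonist-induced calcium release, before a 10 nM TRH EC20 addition for potentiator mode.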
D1 ag: human D1 receptor agonism. actives 1% (n = 360,000). AID 504660. activation, % at 2 µM. P21728. HEK293 T-REx D1 cells, calcium flux, agonist mode
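Agonism was scored from calcium flux recorded over 180 s (1 read/s) after pintool compound addition, following a 10-cycle baseline. Cells were inducible force-coupled HEK293 TREx D1, plated overnight at 30 C and loaded with no-wash calcium dye.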
Numbers stand for hits; n = inactive; x = no result shown. Cut-off read from the data, not from the text of the source, unless noted: active = activation above about 30%; inactive = the rest.

SMILES | D1 antag | TRHR enhancer | D1 PAM | TRHR ag | D1 ag
O=C(Nc1cc(-c2nc3cc(Cl)ccc3o2)ccc1Cl)c1ccco1 | n | n | n | n | n
C=CCN1C(=O)/C(=C/c2ccc(OCC(=O)O)cc2)S/C1=N/c1nccs1 | n | n | n | n | n
CC(=O)N1CCN(C(=O)CCc2c[nH]c3ccccc23)CC1 | -34.1 | n | n | n | n
CC(C)(C)C(=O)OC/C(N)=N/OC(=O)c1ccc(Cl)cc1 | -43 | n | n | n | n
Cc1cc(C)c2c(=O)cc(C(=O)Nc3sc4c(c3C#N)CCCC4)oc2c1 | n | n | n | n | n
Cc1ccc(OCc2cc(C(=O)NCC(C)c3ccccc3)no2)cc1C (configuration not stated) | -31 | n | n | n | n
Cc1ccc(-c2csc(Nc3ccccc3)[n+]2CCc2ccccc2)cc1 | n | n | n | n | n
O=C(COc1ccc(S(=O)(=O)NC2CCCCC2)cc1)NC1CCCCC1 | n | n | n | n | n
Cc1cccc(C(=O)Nc2c3c(nn2C(C)(C)C)CS(=O)(=O)C3)c1 | n | n | n | n | n
COc1ccc(NCc2cc3cc4c(cc3n(CC(=O)Nc3cc(C)ccc3C)c2=O)OCCO4)cc1 | n | n | n | n | n
Oc1[nH]c2ccc(Br)cc2c1N=Nc1ccc(F)cc1 | n | n | n | n | 56.4
COc1ccc(Cn2cc3c(-c4ccc(F)cc4)nnc-3c3cc(OC)c(OC)cc32)cc1 | n | n | n | n | n
Cc1cc2c(s1)c1cnn(Cc3ccc(Br)cc3)c(=O)c1n2C | n | n | n | n | n
O=S(=O)(c1ccccc1)N1CCN(C(=S)NCCCN2CCOCC2)CC1 | -46.3 | n | n | n | n
O=C(Oc1ccc2ccccc2c1Br)N1CCCCCC1 | n | n | n | n | n
CCOc1ccc(S(=O)(=O)Nc2ccc(C(=O)N3CC(C)OC(C)C3)cc2)cc1 (configuration not stated) | n | n | n | n | 30.8
C/C(=N\NC(N)=O)C1(C)CCCCC1 | n | 35.4 | n | n | n
COc1ccc(S(=O)(=O)N2CCC(c3nc4ccccc4[nH]3)CC2)cc1 | n | 39 | n | n | n
CCc1ccc(-c2[nH]c3c(c2-c2sc(C)c(C(=O)OC)c2O)c(=O)n(C)c(=O)n3C)cc1 | n | n | n | n | n
CC(C)CN(C(=O)COc1ccc(-c2nnco2)cc1)C1CCS(=O)(=O)C1 (configuration not stated) | -47 | n | n | n | n
COc1ccc(NC(=O)Nc2c(C)n(C)n(-c3ccccc3)c2=O)cc1 | n | n | n | n | n
COc1ccc(NC(=O)Nc2sc(NS(=O)(=O)c3ccccc3)nc2C)cc1 | -38.8 | n | n | n | n
CCN(CC)S(=O)(=O)c1ccc(S(=O)(=O)NCc2cccs2)cc1 | n | n | n | n | n
CC(C)CN(C(=O)COC(=O)c1ccc([N+](=O)[O-])o1)C1CCS(=O)(=O)C1 (configuration not stated) | -32 | n | n | n | n
O=C(c1ccco1)N1CCCC(N2CCN(c3ccccc3F)CC2)C1 (configuration not stated) | n | n | n | n | n
SMILES | D1 antag | TRHR enhancer | D1 PAM | TRHR ag | D1 ag
O=C(NCCCN1CCN(c2ccccc2)CC1)c1ccc2nc(Cc3ccccc3)oc2c1 | -60 | n | n | n | 32
c1ccc(-c2ccccc2OCCCCN2CCCCCC2)cc1 | -35 | n | n | n | n
Cc1ccc2nc3c(cc2c1)c(NC(=O)C1CCCO1)nn3CC(C)C (configuration not stated) | x | n | n | n | n
CN(CC(=O)Nc1ccccc1Cl)C(=O)COC(=O)c1ccc(Cl)cc1[N+](=O)[O-] | -41.9 | n | n | n | n
Cc1ccc(N(C)C(=O)C2CCCN(c3ncnc4c3nc3n4CCCCC3)C2)cc1C (configuration not stated) | n | n | n | n | n
Cc1ccc(NC(=O)CSc2nnc(-c3ccc(S(=O)(=O)N4CCOCC4)cc3)n2C)cc1 | n | n | n | n | n
N#C/C(=C(/O)c1ccc([N+](=O)[O-])s1)c1nc2ccccc2[nH]1 | n | n | n | n | n
COC(=O)c1ccc(OCC2c3cc(OC)c(OC)cc3CCN2C(=O)c2ccc(F)cc2)cc1 (configuration not stated) | -38.7 | n | n | n | n
O=C(NC1(C(F)(F)F)NC(=O)N(CCc2ccccc2)C1=O)c1ccccc1Cl (configuration not stated) | n | n | n | n | n
Cc1ccccc1NC(NC(=O)OCCn1c([N+](=O)[O-])cnc1C)C(Cl)(Cl)Cl (configuration not stated) | -33 | n | n | n | n
